In the supplement of paper PMC6555819:

The sequences below were run on PPARa:RXRa (NR concentration 270 nM, RXRa partner concentration 90 nM) (assay: PBM binding z-score (relative to random genomic background probes); higher = stronger binding; sequences stand for … in GC…GCGATTGACAGCGTAGAATGAAGG).
Summary of the method: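 Antibodies against each partner of ligand-free nuclear receptor dimers (one per run) detected binding on custom Agilent 4×180K protein-binding microarrays after 1 h incubation. The double-stranded probes had 34-nt variable regions carrying direct-repeat seeds, single-nucleotide variants, half-site ablations and random human genomic background sequences. Binding z-scores, from regression-normalized fluorescence, use the random background probes as reference.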
TCGAGTAGGTTAGGGGCATGCAGAATGGCGTCGA was tested, and the PBM binding z-score was 1.29. With TCATATAGGTGAAGGTGAAAGTCGAACGATATGA the PBM binding z-score was 3.24. In the case of GCGACCGGGGCAAAGCAGGTTACCATAAGGTTGG, the PBM binding z-score is reported as 1.42. With CAGACTGGGGCAAGGTTACCATAACGCACAGCCA the PBM binding z-score was 2.41. CCTAGTTGGTCTAGGTCACACACGCTATAGGTAC was tested, and the PBM binding z-score was 2.18. Sequence ATATGTAGGTTATCGGGTCATTCCGTTTGCGCAT has a PBM binding z-score of 4.81. CCTAACAGGCCAATCTGGGTCACTCAAGGCTTGA showed a PBM binding z-score of 3.19. Sequence CCTAGCAGGCCAGGGTCACTCGAGCATTTCGCTT has a PBM binding z-score of 2.98. CAAACTAGGTCGCGAAAGGTCAAAGTCGAATGAC was tested, and the PBM binding z-score was 6.03. For ACTAGTTGGTCAGCCGAGGTCACACACAATTCGG, the PBM binding z-score was 3.85. With TCTTGTAGATCAATAGAGATTAAGAAAGTGCGCT the PBM binding z-score was -0.000927. Work on ACTAGTTGGTCAGCTGAGGTCAGACACAATTCGG yielded a PBM binding z-score of 2.42. Work on AGAACGAGGGCACGCTGAGTTGATAGAAGAGTAG yielded a PBM binding z-score of 2.09. In the case of ACTCGGAGGCCAAAGGTCAGAGCTACGCCAGTGA, the PBM binding z-score is reported as 5.63. In the case of TATACAGCGTCAAAGGCCAGAGTACGAATGTCGA, the PBM binding z-score is reported as 0.0937. With AGAACGAGGGCACGCTTAGTTGATAGCAGAGTAG the PBM binding z-score was 2.26. Work on GCTTACGGGTCAAAGCTTATAGCATGAATAGAAT yielded a PBM binding z-score of 5.7. Work on TGTCAAAGTTCAAAGGTAACATAAGTATCCACAC yielded a PBM binding z-score of 6.03. AGTCAAAGTTCATCTAGGTACCGTAAGATATGCT was tested, and the PBM binding z-score was 4.76. Sequence CCTAGTTGGTCAAGGTCACACAAGCTATAGGTAC has a PBM binding z-score of 4.21. In the case of ATATGTAGGTTATCGGGACATTCAGTTTGCGCAT, the PBM binding z-score is reported as 3.3. Sequence CCTCACGGGTCAAGGTTATAGCACGGGTGGTACG has a PBM binding z-score of 4.38. Sequence TCATATTGGTAAACAGGTGAAAGTCCGTAAGTTA has a PBM binding z-score of 1.66. In the case of CTCGAAAGGTCGGTCGAGGTGAGTATACGGATAA, the PBM binding z-score is reported as 2.75. Sequence CGTCCAAGGTCATAGGAGGTCAGTTAAGACAGAT has a PBM binding z-score of 5.68. For GATACAGGGTCAGCTAGAGGCCAGAGTTTGGAAA, the PBM binding z-score was 4.08. GCTAGTTGGTCAGTAAAAGGTCACACATCGGTCG gave a PBM binding z-score of 4.23. With TCATATAGGTAAAAGGTGGAAGTCGGTGTGGTAA the PBM binding z-score was 3.71. Sequence GCAGACAGGTGAAACGCAGGAAACTCAGGGTGGC has a PBM binding z-score of 0.952. Sequence CCTGCTAGATCAATGGTCAGCTAAAGCAGCTCGC has a PBM binding z-score of -0.697. For GTACCAGGGTGAATAGGTCGTTGATGAGTAGGCG, the PBM binding z-score was 2.09. For TCATATAGGTCAATGCTAGGTGAAAGTCCGATCT, the PBM binding z-score was 5. GCTAGCTGGCCATTTGGGTCACTCAATGACGGGC was tested, and the PBM binding z-score was 0.689. Sequence TCATATAGGTAAACGTGAAAGTCGAACGATATGA has a PBM binding z-score of 1.33. CAAACTAGGTCAAAGGTCTAAGTCGAGCCAACCA gave a PBM binding z-score of 6.51. With GCTTACGGGTCATAGGTTATAGCATGAATAGAAT the PBM binding z-score was 5.87. CAAACTAGGTCACGAAAGGTCAAAGACGAATGAC was tested, and the PBM binding z-score was 6.72. With CGTCCCAGGTCAATGCTAGGTCAGTGAAAGCATT the PBM binding z-score was 3.94. Work on TCTCGGAGGACACGAACGGTCAGAGCTCGACATC yielded a PBM binding z-score of 0.0396. Sequence CCGACTGGGGCATAATGTTACCATAAGCCAGCCC has a PBM binding z-score of 0.127.
